Screens: PubChem, National Center for Advancing Translational Sciences (NCATS)
In the library only some 11% were active in any assay of this set; here they are far more common.
BAZ2B block – qHTS Assay for Inhibitors of BAZ2B | Bromodomain adjacent to zinc finger domain protein 2B (Homo sapiens), Q9UIF8 | AlphaScreen BAZ2B-H3K14Ac peptide displacement | Potency, µM (series often up to 114 µM), without a hit: at the top dose activity change, negative = inhibition, most hits filed as inhibitors | actives 4.4% (n = 360,000) | AID 504333, 2011; note: % is set by controls: 0 for no effect and ±100 for the full control effect; nearly all actives have a fitted effect of over 60% in size
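AlphaScreen displacement: compounds (up to 110uM) incubated 30 min at room temperature with a preformed 50 nM BAZ2B/50 nM biotinylated H3K14Ac peptide complex in PBS pH 7.4 with Tween-20. Donor and acceptor beads at 10 ug/mL final added, 20 min light-protected before reading.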
G9a inh – qHTS Assay for Inhibitors of Histone Lysine Methyltransferase G9a. G9a H3K9 monomethylation, AlphaScreen, 2 h. actives 8.8% (n = 350,000). Histone-lysine N-methyltransferase EHMT2 (Homo sapiens), Q96KQ7. Potency, µM (doses to about 102 µM), for inactives: at the top dose activity, negative = inhibition, hits mostly inhibitors; note: % is set by controls: 0 for no effect and ±100 for the full control effect; nearly all actives have a fitted effect of over 75% in size
Target sequence (Q96KQ7 913-1193 limits assumed): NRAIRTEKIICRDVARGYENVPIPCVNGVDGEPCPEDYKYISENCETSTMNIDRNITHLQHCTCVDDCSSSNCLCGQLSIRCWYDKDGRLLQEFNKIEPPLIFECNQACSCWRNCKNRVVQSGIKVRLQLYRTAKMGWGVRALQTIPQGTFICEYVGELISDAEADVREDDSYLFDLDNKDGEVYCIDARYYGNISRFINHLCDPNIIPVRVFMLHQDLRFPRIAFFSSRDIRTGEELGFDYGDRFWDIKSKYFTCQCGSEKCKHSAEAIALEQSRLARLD
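Quantitative HTS format: methyltransferase activity on a biotin-tagged H3K9 peptide is measured by AlphaScreen, using a rabbit anti-monomethyl-H3K9 antibody with streptavidin donor and anti-IgG acceptor beads. Final levels are 20 nM enzyme, 500 nM peptide, 20 uM SAM; 2 h RT.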
HP1b chromo inh – HTS for Inhibitors of HP1-beta Chromodomain Interactions with Methylated Histone Tails | Chromobox protein homolog 1 (Homo sapiens), P83916 | AlphaScreen HP1-beta / biotin-H3K9me3 peptide binding | Potency, µM (highest dose often 114 µM), for the others: at the highest dose activity change, negative = inhibition, most hits filed as inhibitors | actives 0.56% (n = 390,000) | AID 540317, 2011; note: nearly all actives have a fitted effect of over 70% in size
Target sequence (P83916 whole entry, looked up): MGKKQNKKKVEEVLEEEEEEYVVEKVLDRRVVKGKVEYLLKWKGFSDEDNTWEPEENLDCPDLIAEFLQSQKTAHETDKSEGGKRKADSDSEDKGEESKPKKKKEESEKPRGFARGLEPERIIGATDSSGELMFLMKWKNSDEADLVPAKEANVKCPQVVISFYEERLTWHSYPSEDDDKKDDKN
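Compound inhibition of the preformed complex between 50 nM HP1-beta and 50 nM biotinylated H3K9me3 peptide was read by AlphaScreen. Buffer was PBS pH 7.4 with 0.01% Tween-20. Incubations ran 30 min at room temperature, with 10 ug/mL donor/acceptor beads.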
L3MBTL1 block – qHTS Assay for the Inhibitors of L3MBTL1; Lethal(3)malignant brain tumor-like protein 1 (Homo sapiens), Q9Y468; AlphaScreen L3MBTL1–H3K9me1 peptide binding; Potency, µM (series often up to 57.1 µM), for the others: at the highest dose activity, negative = inhibition, actives largely listed as inhibitors; actives 0.66% (n = 230,000); AID 485360, 2010; note: % is set by controls: 0 for no effect and ±100 for the full control effect; nearly all actives have a fitted effect of over 60% in size
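L3MBTL1 (50 nM) pre-complexed 30 min with biotinylated H3(1-15)K9me1 peptide (75 nM), then compounds added for 30 min at room temperature; AlphaScreen streptavidin donor/nickel chelate acceptor beads (10 ug/mL final) read after 30 min dark incubation.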
JMJD2A Tudor – qHTS Assay for Inhibitors of JMJD2A-Tudor Domain. actives 4.4% (n = 390,000). Potency, µM (titrated, usually from 114 µM), without a hit: at the top dose activity change, negative = inhibition, usual class: inhibitors. AlphaScreen JMJD2A-Tudor / H3K4me3 peptide binding; note: % is set by controls: 0 for no effect and ±100 for the full control effect; nearly all actives have a fitted effect of over 50% in size
* marks the source's active call; other numbers are inactive results; [ ] = another dose, or the depositor's remark. Calls come from the whole dose curve; as a rule, active = well fitted inhibition curve with a large enough effect; inconclusive = small, poorly fitted or top-dose-only effect; inactive = no such curve, though single readings can be large or run the other way. Potency is the fitted concentration of half-maximal effect.

Results for Cc1ccccc1[N+](=O)[O-] ?
BAZ2B block: -1%; G9a inh: 13%[0.501 µM]; HP1b chromo inh: 100%; L3MBTL1 block: 8%; JMJD2A Tudor: -10%

Results for O=C(O)CSCC(=O)N(Cc1ccccc1)c1nc(-c2ccccc2)c(-c2ccccc2)s1 ?
BAZ2B block: 50µM*; G9a inh: inconclusive; HP1b chromo inh: -22%; JMJD2A Tudor: 56µM*

What do the screens show for `O=C(N/N=C/c1c(O)n(-c2ccccc2)c(=S)[nH]c1=O)c1ccccc1`?
BAZ2B block: 45µM*; G9a inh: 5%; HP1b chromo inh: 32%; JMJD2A Tudor: 45µM*

Results for C[N+]12CCC(CC1)C(C(O)(c1ccccc1)c1cccs1)C2 (stereo unspecified) ?
BAZ2B block: 0%; G9a inh: 14µM*; HP1b chromo inh: 15%; L3MBTL1 block: 5%; JMJD2A Tudor: -31%

What do the screens show for `CCn1c(C)[n+](CC(O)COCC2CC=CCC2)c2ccccc21` (stereo unspecified)?
BAZ2B block: -1%; G9a inh: 10µM*; HP1b chromo inh: 13%; JMJD2A Tudor: inconclusive

Results for COc1ccccc1N1CCN(Cc2cccc(Br)c2)CC1 ?
BAZ2B block: 50µM*; G9a inh: 11µM*; HP1b chromo inh: inconclusive; L3MBTL1 block: -8%; JMJD2A Tudor: 13µM*

What do the screens show for `COc1ccc(-c2oc(=O)n(C)c2-c2ccc(OC)cc2)cc1`?
BAZ2B block: 32µM*; G9a inh: -14%; HP1b chromo inh: 0%; JMJD2A Tudor: inconclusive

Results for CNC(C)C1CC[C@H](N)[C@@H](OC2C(N)C[C@H](N)[C@@H](OC3OC[C@](C)(O)C(NC)[C@H]3O)C2O)O1 (stereo partly specified) ?
G9a inh: -11%[2.33 µM]

How did O=C(N/N=C/c1c(O)n(-c2ccccc2)c(=O)[nH]c1=O)c1ccncc1 do in these assays?
BAZ2B block: inconclusive; G9a inh: -2%[59 µM]; HP1b chromo inh: 46%; L3MBTL1 block: -7%; JMJD2A Tudor: inconclusive

Results for O=C(Nc1cccc(F)c1)N1CCCC2(CCN(C(=O)Oc3ccccc3)CC2)C1 ?
G9a inh: 3%[12.7 µM]

Results for CN1CC(C(=O)c2ccc([N+](=O)[O-])cc2)C(c2ccc(Cl)cc2)C1 (stereo unspecified) ?
BAZ2B block: inconclusive; G9a inh: 21%[2.33 µM]; HP1b chromo inh: inconclusive; JMJD2A Tudor: 45µM*

How did CC1CCN(S(=O)(=O)c2ccc(NN=C(C#N)C#N)cc2)CC1 do in these assays?
BAZ2B block: 45µM*; G9a inh: inconclusive

How did CNC(=O)Oc1ccc2c(c1)[C@@]1(C)CCN(C)[C@@H]1N2C do in these assays?
G9a inh: 8%[21.5 µM]

Results for O=C1NC(=O)C2(Cc3ccccc3N3CCCC32)C(=O)N1 (stereo unspecified) ?
BAZ2B block: -23%; G9a inh: 50µM*; HP1b chromo inh: 17%; JMJD2A Tudor: -19%

How did C[N+]1(C)C2CC[C@H]1CC(OC(=O)C(CO)c1ccccc1)C2 (stereo partly specified) do in these assays?
BAZ2B block: -4%; G9a inh: 1%[59 µM]; HP1b chromo inh: 40%; L3MBTL1 block: 6%; JMJD2A Tudor: -4%

Results for O=C(Oc1ccccc1)N1CCC2(CCCN(C(c3ccccc3)c3ccccc3)C2)CC1 ?
G9a inh: -12%[12.7 µM]
